About 79,000 compounds went through this panel and 15% of them were active in at least one assay; those are over-represented in the sample as a whole. Unmarked numbers belong to inactive results. Active and inactive are the calls of the source. No stated cut-off is given here; in the data, active means growth inhibition above about 70%; inactive means the rest.
Legend:
[1] = NCI Yeast Anticancer Drug Screen. Data for the rad52 strain (AID 147);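 further: 0% = growth of vehicle-treated control cultures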; conditions: S. cerevisiae rad52 mutant growth inhibition, stronger effect = higher value
How it was run: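 Compounds are applied to a genetically defined yeast strain lacking normal DNA damage repair, and inhibition of growth is expressed relative to cultures given vehicle only.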

[2] = NCI Yeast Anticancer Drug Screen. Data for the rad50EPP+ strain (AID 151);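 further: 0% = growth of vehicle-treated control cultures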; conditions: S. cerevisiae rad50 mutant strain, stronger effect = higher value
How it was run: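 Compounds were applied to the rad50EPP+ yeast strain, which bears a defined DNA repair alteration, and growth inhibition was determined relative to vehicle-treated cultures.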

[3] = NCI Yeast Anticancer Drug Screen. Data for the mgt1 strain (AID 153); conditions: S. cerevisiae mgt1 mutant growth inhibition, stronger effect = higher value
How it was run: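 Strain: mgt1 yeast, one of a set carrying defined DNA damage repair or cell cycle control alterations. Compound-treated growth compared with vehicle.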

[4] = NCI Yeast Anticancer Drug Screen. Data for the rad50 strain (AID 155);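 further: 0% = growth of vehicle-only cultures of the same strain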; conditions: S. cerevisiae rad50 strain growth inhibition, stronger effect = higher value
How it was run: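 A DNA repair-deficient yeast mutant serves as the test organism; compound-induced growth inhibition is calculated against vehicle-treated cells.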

[5] = NCI Yeast Anticancer Drug Screen. Data for the mec2-1 strain (AID 157); conditions: S. cerevisiae mec2-1 strain, stronger effect = higher value
How it was run: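 Strain: mec2-1 (DNA repair/cell cycle alteration). Compound exposure, then growth measured; inhibition expressed relative to vehicle.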

[6] = NCI Yeast Anticancer Drug Screen. Data for the rad14 strain (AID 159);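 further: 0% = growth of vehicle-treated control cultures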; conditions: S. cerevisiae rad14 strain growth inhibition, stronger effect = higher value
How it was run: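 Vehicle-treated cultures served as the baseline for growth inhibition of a DNA repair-mutant yeast strain exposed to each compound.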

[7] = NCI Yeast Anticancer Drug Screen. Data for the sgs1 mgt1 strain (AID 161);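 further: 0% = growth of cultures given vehicle only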; conditions: S. cerevisiae sgs1 mgt1 strain, stronger effect = higher value
How it was run: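 Read-out: growth inhibition vs vehicle controls. Cells: mutant yeast strain deficient in DNA damage repair.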

[8] = NCI Yeast Anticancer Drug Screen. Data for the CLN2oe strain (AID 163);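 further: 0% = growth of vehicle-only control cultures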; conditions: S. cerevisiae CLN2oe strain, stronger effect = higher value
How it was run: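 Growth of a genetically modified yeast strain is measured after compound exposure and compared with cultures given vehicle alone.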

[9] = NCI Yeast Anticancer Drug Screen. Data for the cln2 rad14 strain (AID 165);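 further: 0% = growth equal to vehicle treated cultures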; conditions: S. cerevisiae cln2 rad14 strain, stronger effect = higher value
How it was run: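 Compounds are applied to the cln2 rad14 yeast strain, and growth is then compared with that of vehicle-treated cultures to give inhibition.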

[10] = NCI Yeast Anticancer Drug Screen. Data for the bub3 strain (AID 167); conditions: S. cerevisiae bub3 mutant strain, stronger effect = higher value
How it was run: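 Inhibition values come from growth of compound-treated mutant yeast normalised to vehicle-treated controls.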

[11] = NCI Yeast Anticancer Drug Screen. Data for the wt2 strain (AID 169);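 further: 0% = growth of vehicle-treated yeast cultures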; conditions: S. cerevisiae wt2 strain growth inhibition, stronger effect = higher value
How it was run: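 This strain belongs to a panel of yeast strains with defined genetic alterations in DNA damage repair or cell cycle control. Compounds are applied, and growth inhibition is measured against vehicle-treated cultures.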

[12] = NCI Yeast Anticancer Drug Screen. Data for the mlh1 strain (AID 171);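 further: 0% = growth of vehicle-treated control cultures of the same strain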; conditions: S. cerevisiae mlh1 strain growth inhibition, stronger effect = higher value
How it was run: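 Growth of the mutant yeast strain after compound exposure, expressed as inhibition relative to vehicle-only controls.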

[13] = NCI Yeast Anticancer Drug Screen. Data for the sgs1 strain (AID 173);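 further: 0% = growth of vehicle-only control cultures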; conditions: S. cerevisiae sgs1 mutant, stronger effect = higher value
How it was run: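 Growth of a yeast strain bearing a defined genetic alteration is measured after compound treatment. Inhibition is expressed relative to vehicle-only controls.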

[14] = NCI Yeast Anticancer Drug Screen. Data for the mlh1 rad18 strain (AID 175); conditions: S. cerevisiae mlh1 rad18 strain growth inhibition, stronger effect = higher value
How it was run: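 Read-out is yeast growth inhibition, calculated against vehicle-only controls. The compound was applied to a strain engineered with DNA damage repair alterations.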

[15] = NCI Yeast Anticancer Drug Screen. Data for the rad18 strain (AID 177); conditions: S. cerevisiae rad18 mutant growth inhibition, stronger effect = higher value
How it was run: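 Growth of the mutant yeast strain after compound exposure, normalised to vehicle-only cultures.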

[16] = at 5.0 µM (retest, dose inferred, filed as 0.5)
[17] = at 50.0 µM (retest, dose inferred, filed as 5.0)

Structure (SMILES): CC(C)=CCC/C(C)=C/CN1C(=O)C=CC1=O
- growth inhibition ([1]; at 1.2 µM): 9%
- growth inhibition ([1]; at 3.7 µM): 36%
- growth inhibition ([1]; at 11.0 µM): 99% (active)
- growth inhibition ([1]; at 33.0 µM): 99% (active)
- growth inhibition ([1]; at 100.0 µM): 99% (active)
- growth inhibition ([2]; at 1.2 µM): 57%
- growth inhibition ([2]; at 3.7 µM): 86% (active)
- growth inhibition ([2]; at 11.0 µM): 99% (active)
- growth inhibition ([2]; at 33.0 µM): 99% (active)
- growth inhibition ([2]; at 100.0 µM): 99% (active)
- growth inhibition ([3]; at 1.2 µM): -3%
- growth inhibition ([3]; at 3.7 µM): 18%
- growth inhibition ([3]; at 11.0 µM): 100% (active)
- growth inhibition ([3]; at 33.0 µM): 100% (active)
- growth inhibition ([3]; at 100.0 µM): 100% (active)
- growth inhibition ([4]; at 1.2 µM): 7%
- growth inhibition ([4]; at 3.7 µM): 42%
- growth inhibition [4, 16]: 13%
- growth inhibition ([4]; at 11.0 µM): 99% (active)
- growth inhibition ([4]; at 33.0 µM): 99% (active)
- growth inhibition [4, 17]: 98% (active)
- growth inhibition ([4]; at 50.0 µM): 99.7% (active)
- growth inhibition ([4]; at 100.0 µM): 99% (active)
- growth inhibition ([5]; at 1.2 µM): -3%
- growth inhibition ([5]; at 3.7 µM): 17%
- growth inhibition [5, 16]: -16%
- growth inhibition ([5]; at 11.0 µM): 99% (active)
- growth inhibition ([5]; at 33.0 µM): 100% (active)
- growth inhibition [5, 17]: 99% (active)
- growth inhibition ([5]; at 50.0 µM): 99.7% (active)
- growth inhibition ([5]; at 100.0 µM): 100% (active)
- growth inhibition ([6]; at 1.2 µM): 14%
- growth inhibition ([6]; at 3.7 µM): 53%
- growth inhibition ([6]; at 11.0 µM): 100% (active)
- growth inhibition ([6]; at 33.0 µM): 100% (active)
- growth inhibition ([6]; at 100.0 µM): 100% (active)
- growth inhibition [7, 16]: 36%
- growth inhibition [7, 17]: 99% (active)
- growth inhibition ([7]; at 50.0 µM): 99.5% (active)
- growth inhibition ([8]; at 1.2 µM): -13%
- growth inhibition ([8]; at 3.7 µM): 5%
- growth inhibition ([8]; at 11.0 µM): 81% (active)
- growth inhibition ([8]; at 33.0 µM): 99% (active)
- growth inhibition ([8]; at 100.0 µM): 99% (active)
- growth inhibition [9, 16]: -29%
- growth inhibition [9, 17]: 99% (active)
- growth inhibition ([9]; at 50.0 µM): 99.3% (active)
- growth inhibition ([10]; at 1.2 µM): 10%
- growth inhibition ([10]; at 3.7 µM): 37%
- growth inhibition [10, 16]: -24%
- growth inhibition ([10]; at 11.0 µM): 99% (active)
- growth inhibition ([10]; at 33.0 µM): 99% (active)
- growth inhibition [10, 17]: 99% (active)
- growth inhibition ([10]; at 50.0 µM): 99.4% (active)
- growth inhibition ([10]; at 100.0 µM): 99% (active)
- growth inhibition ([11]; at 1.2 µM): 24%
- growth inhibition ([11]; at 3.7 µM): 76% (active)
- growth inhibition ([11]; at 11.0 µM): 100% (active)
- growth inhibition ([11]; at 33.0 µM): 99% (active)
- growth inhibition ([11]; at 100.0 µM): 99% (active)
- growth inhibition ([12]; at 1.2 µM): -8%
- growth inhibition ([12]; at 3.7 µM): 15%
- growth inhibition ([12]; at 11.0 µM): 98% (active)
- growth inhibition ([12]; at 33.0 µM): 99% (active)
- growth inhibition ([12]; at 100.0 µM): 99% (active)
- growth inhibition ([13]; at 1.2 µM): 20%
- growth inhibition ([13]; at 3.7 µM): 48%
- growth inhibition ([13]; at 11.0 µM): 99% (active)
- growth inhibition ([13]; at 33.0 µM): 100% (active)
- growth inhibition ([13]; at 100.0 µM): 99% (active)
- growth inhibition [14, 16]: 69%
- growth inhibition [14, 17]: 98% (active)
- growth inhibition ([14]; at 50.0 µM): 99.3% (active)
- growth inhibition ([15]; at 1.2 µM): 4%
- growth inhibition ([15]; at 3.7 µM): 32%
- growth inhibition ([15]; at 11.0 µM): 99% (active)
- growth inhibition ([15]; at 33.0 µM): 99% (active)
- growth inhibition ([15]; at 100.0 µM): 99% (active)

Source: PubChem BioAssay (NCI)
